{
  "source": "paper PMC12864922",
  "about": "“TDP-43 directly inhibits mRNA accumulation in neurites through modulation of mRNA stability”",
  "binders": {"B1": {"name": "ENSMUSG00000029028.23|Lrrc47 (ssRNA)", "RNA": "GGGAGUUCUACAGUCCGACGAUCGCUUCGAUAUCCGCAUGCUAGUCUGUGUGGGUGUGGGUGUGCUGUAGGUGUCUGUGUGGGUGUGGGUGUGCUAUAGGUAUCUGUGGGUGUGCUGUAGGUGUCUGUGUGGGUGUGCUGUAGGUGUCUGUGUAGGUGUGGGUGUGCUGUAGGUGUCUGUGUGGGUGUGCUAGGUGUCUGUAUAGGUGUGGGUGUGCUGUAGAUGUCUGUGUAGGUAUGGGUGUGCUGUAGAUCUUUGUAGGUGUAGGUAUGCUGUAGGUAUCUGGGUGUGGGUAUGCUGUAGCUCUUGCGGUCGCACUAGUGUGGAAUUCUCGGGUGUCAAGG"}, "B2": {"name": "ENSMUSG00000029028.18|Lrrc47 (ssRNA)", "RNA": "GGGAGUUCUACAGUCCGACGAUCGCUUCGAUAUCCGCAUGCUAGGCUCCUGUAGGUGUGGGUGUGCUGUAGGUGUCUGUGUGGGUGUGGGUGUGCUGUAGGUGUCUGUGUGGGUGUGGGUGUGCUAUAGGUAUCUGUGGGUGUGCUGUAGGUGUCUGUGUGGGUGUGCUGUAGGUGUCUGUGUAGGUGUGGGUGUGCUGUAGGUGUCUGUGUGGGUGUGCUAGGUGUCUGUAUAGGUGUGGGUGUGCUGUAGAUGUCUGUGUAGGUAUGGGUGUGCUGUAGAUCUUUGUAGGUGUAGGUAUGCCUCUUGCGGUCGCACUAGUGUGGAAUUCUCGGGUGUCAAGG"}, "B3": {"name": "ENSMUSG00000029028.33|Lrrc47 (ssRNA)", "RNA": "GGGAGUUCUACAGUCCGACGAUCGCUUCGAUAUCCGCAUGCUACUGUGGGUGUGCUGUAGGUGUCUGUGUGGGUGUGCUGUAGGUGUCUGUGUAGGUGUGGGUGUGCUGUAGGUGUCUGUGUGGGUGUGCUAGGUGUCUGUAUAGGUGUGGGUGUGCUGUAGAUGUCUGUGUAGGUAUGGGUGUGCUGUAGAUCUUUGUAGGUGUAGGUAUGCUGUAGGUAUCUGGGUGUGGGUAUGCUGUAGAUGUCUGUGUAGGUGUGGAUAUGCUGUAGGUAUCUGGGUGUGCUGUAGGUGUCUGUGUGGCUCUUGCGGUCGCACUAGUGUGGAAUUCUCGGGUGUCAAGG"}, "B4": {"name": "ENSMUSG00000029028.27|Lrrc47 (ssRNA)", "RNA": "GGGAGUUCUACAGUCCGACGAUCGCUUCGAUAUCCGCAUGCUAUAGGUGUCUGUGUGGGUGUGGGUGUGCUAUAGGUAUCUGUGGGUGUGCUGUAGGUGUCUGUGUGGGUGUGCUGUAGGUGUCUGUGUAGGUGUGGGUGUGCUGUAGGUGUCUGUGUGGGUGUGCUAGGUGUCUGUAUAGGUGUGGGUGUGCUGUAGAUGUCUGUGUAGGUAUGGGUGUGCUGUAGAUCUUUGUAGGUGUAGGUAUGCUGUAGGUAUCUGGGUGUGGGUAUGCUGUAGAUGUCUGUGUAGGUGUGGAUAUGCCUCUUGCGGUCGCACUAGUGUGGAAUUCUCGGGUGUCAAGG"}, "B5": {"name": "ENSMUSG00000029028.16|Lrrc47 (ssRNA)", "RNA": "GGGAGUUCUACAGUCCGACGAUCGCUUCGAUAUCCGCAUGCUAGGUCCGCUGACAGGCUCCUGUAGGUGUGGGUGUGCUGUAGGUGUCUGUGUGGGUGUGGGUGUGCUGUAGGUGUCUGUGUGGGUGUGGGUGUGCUAUAGGUAUCUGUGGGUGUGCUGUAGGUGUCUGUGUGGGUGUGCUGUAGGUGUCUGUGUAGGUGUGGGUGUGCUGUAGGUGUCUGUGUGGGUGUGCUAGGUGUCUGUAUAGGUGUGGGUGUGCUGUAGAUGUCUGUGUAGGUAUGGGUGUGCUGUAGAUCUUUGUAGCUCUUGCGGUCGCACUAGUGUGGAAUUCUCGGGUGUCAAGG"}, "B6": {"name": "ENSMUSG00000029028.22|Lrrc47 (ssRNA)", "RNA": "GGGAGUUCUACAGUCCGACGAUCGCUUCGAUAUCCGCAUGCUAGUAGGUGUCUGUGUGGGUGUGGGUGUGCUGUAGGUGUCUGUGUGGGUGUGGGUGUGCUAUAGGUAUCUGUGGGUGUGCUGUAGGUGUCUGUGUGGGUGUGCUGUAGGUGUCUGUGUAGGUGUGGGUGUGCUGUAGGUGUCUGUGUGGGUGUGCUAGGUGUCUGUAUAGGUGUGGGUGUGCUGUAGAUGUCUGUGUAGGUAUGGGUGUGCUGUAGAUCUUUGUAGGUGUAGGUAUGCUGUAGGUAUCUGGGUGUGGGUAUGCUCUUGCGGUCGCACUAGUGUGGAAUUCUCGGGUGUCAAGG"}, "B7": {"name": "ENSMUSG00000029028.15|Lrrc47 (ssRNA)", "RNA": "GGGAGUUCUACAGUCCGACGAUCGCUUCGAUAUCCGCAUGCUAGACUGUGGUCCGCUGACAGGCUCCUGUAGGUGUGGGUGUGCUGUAGGUGUCUGUGUGGGUGUGGGUGUGCUGUAGGUGUCUGUGUGGGUGUGGGUGUGCUAUAGGUAUCUGUGGGUGUGCUGUAGGUGUCUGUGUGGGUGUGCUGUAGGUGUCUGUGUAGGUGUGGGUGUGCUGUAGGUGUCUGUGUGGGUGUGCUAGGUGUCUGUAUAGGUGUGGGUGUGCUGUAGAUGUCUGUGUAGGUAUGGGUGUGCUGUAGAUCUCUCUUGCGGUCGCACUAGUGUGGAAUUCUCGGGUGUCAAGG"}, "B8": {"name": "ENSMUSG00000029028.17|Lrrc47 (ssRNA)", "RNA": "GGGAGUUCUACAGUCCGACGAUCGCUUCGAUAUCCGCAUGCUACUGACAGGCUCCUGUAGGUGUGGGUGUGCUGUAGGUGUCUGUGUGGGUGUGGGUGUGCUGUAGGUGUCUGUGUGGGUGUGGGUGUGCUAUAGGUAUCUGUGGGUGUGCUGUAGGUGUCUGUGUGGGUGUGCUGUAGGUGUCUGUGUAGGUGUGGGUGUGCUGUAGGUGUCUGUGUGGGUGUGCUAGGUGUCUGUAUAGGUGUGGGUGUGCUGUAGAUGUCUGUGUAGGUAUGGGUGUGCUGUAGAUCUUUGUAGGUGUAGCUCUUGCGGUCGCACUAGUGUGGAAUUCUCGGGUGUCAAGG"}, "B9": {"name": "ENSMUSG00000029028.14|Lrrc47 (ssRNA)", "RNA": "GGGAGUUCUACAGUCCGACGAUCGCUUCGAUAUCCGCAUGCUACCACGUGACUGUGGUCCGCUGACAGGCUCCUGUAGGUGUGGGUGUGCUGUAGGUGUCUGUGUGGGUGUGGGUGUGCUGUAGGUGUCUGUGUGGGUGUGGGUGUGCUAUAGGUAUCUGUGGGUGUGCUGUAGGUGUCUGUGUGGGUGUGCUGUAGGUGUCUGUGUAGGUGUGGGUGUGCUGUAGGUGUCUGUGUGGGUGUGCUAGGUGUCUGUAUAGGUGUGGGUGUGCUGUAGAUGUCUGUGUAGGUAUGGGUGUGCUGUCUCUUGCGGUCGCACUAGUGUGGAAUUCUCGGGUGUCAAGG"}},
  "note": "Over roughly 9,900 sequences, “r (bound/input frequency ratio)” has its median near 0.7; the highest 2% begin near 6.5. The entries come from a sample that favours the highest values as a whole.",
  "data": [
    {"biological_target": "TDP-43 (Homo sapiens, UniProt Q13148 1-414)", "sequence (Q13148 whole entry)": "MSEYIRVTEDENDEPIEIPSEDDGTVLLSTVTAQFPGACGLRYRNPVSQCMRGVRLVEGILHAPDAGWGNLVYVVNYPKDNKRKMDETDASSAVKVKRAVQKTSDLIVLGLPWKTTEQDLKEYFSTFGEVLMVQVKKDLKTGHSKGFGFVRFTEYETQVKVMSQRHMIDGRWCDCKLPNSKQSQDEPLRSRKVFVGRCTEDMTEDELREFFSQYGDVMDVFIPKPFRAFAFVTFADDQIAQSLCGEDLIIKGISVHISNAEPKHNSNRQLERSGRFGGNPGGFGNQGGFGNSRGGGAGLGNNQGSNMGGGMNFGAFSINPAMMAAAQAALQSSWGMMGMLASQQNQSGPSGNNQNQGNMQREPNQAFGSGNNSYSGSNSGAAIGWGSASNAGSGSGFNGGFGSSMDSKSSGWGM", "assay": "RNA Bind-n-Seq with designed 260-mer pool; 25 mM Tris-HCl, 150 mM KCl, 3 mM MgCl2, BSA (printed 500 mg/mL), 20 units/mL SUPERase IN; pH not stated; 500 nM RNA pool, 1 h, 4 C; TDP-43 5, 50, 500 nM; high values mean tight binding", "conditions": "protein: recombinant; tags: SBP (GST cleaved off with PreScission; pGEX-GST-SBP)", "outline": "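In 25 mM Tris-HCl, 150 mM KCl, 3 mM MgCl2, BSA and SUPERase IN, 500 nM of an in vitro-transcribed 260-nt 3′ UTR oligo pool was incubated for 1 h at 4 °C with SBP-tagged TDP-43 (5, 50 or 500 nM) captured on streptavidin beads. RNA remaining after washes was biotin-eluted, reverse transcribed, PCR-amplified and sequenced. Binding, R, is the bound-sample abundance of each oligo, normalized to mapped reads, divided by its abundance in input. Each duplicate used a separate, independent protein batch.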", "values": [
      {"binder": "B1", "binding signal": "5.87 R (bound/input frequency ratio)"},
      {"binder": "B2", "binding signal": "5.03 R (bound/input frequency ratio)"},
      {"binder": "B3", "binding signal": "5.4 R (bound/input frequency ratio)"},
      {"binder": "B4", "binding signal": "5.47 R (bound/input frequency ratio)"},
      {"binder": "B5", "binding signal": "6.62 R (bound/input frequency ratio)"},
      {"binder": "B6", "binding signal": "5.37 R (bound/input frequency ratio)"},
      {"binder": "B7", "binding signal": "6.93 R (bound/input frequency ratio)"},
      {"binder": "B8", "binding signal": "8.61 R (bound/input frequency ratio)"},
      {"binder": "B9", "binding signal": "6.07 R (bound/input frequency ratio)"}
    ]}
  ]
}
